# Hits are enriched below; roughly 3.4% of the tested compounds scored in any of these assays.
# ADAM17 inh: ADAM17 inhibitors, primary screen, biochemical, QFRET | AID 720648, 2013 | 0.83% of 370,000 active | Disintegrin and metalloproteinase domain-containing protein 17 (Homo sapiens), P78536 | recombinant ADAM17, EDANS/DABCYL FRET peptide cleavage | inhibition, % at 6.95 µM;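 active means inhibition above the mean of compounds lying between control limits plus 3 SD, set per campaign, cut at about 8.5% in these data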;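 further: 0% = DMSO-only wells as the low control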
# Target sequence (P78536 215-824 limits assumed): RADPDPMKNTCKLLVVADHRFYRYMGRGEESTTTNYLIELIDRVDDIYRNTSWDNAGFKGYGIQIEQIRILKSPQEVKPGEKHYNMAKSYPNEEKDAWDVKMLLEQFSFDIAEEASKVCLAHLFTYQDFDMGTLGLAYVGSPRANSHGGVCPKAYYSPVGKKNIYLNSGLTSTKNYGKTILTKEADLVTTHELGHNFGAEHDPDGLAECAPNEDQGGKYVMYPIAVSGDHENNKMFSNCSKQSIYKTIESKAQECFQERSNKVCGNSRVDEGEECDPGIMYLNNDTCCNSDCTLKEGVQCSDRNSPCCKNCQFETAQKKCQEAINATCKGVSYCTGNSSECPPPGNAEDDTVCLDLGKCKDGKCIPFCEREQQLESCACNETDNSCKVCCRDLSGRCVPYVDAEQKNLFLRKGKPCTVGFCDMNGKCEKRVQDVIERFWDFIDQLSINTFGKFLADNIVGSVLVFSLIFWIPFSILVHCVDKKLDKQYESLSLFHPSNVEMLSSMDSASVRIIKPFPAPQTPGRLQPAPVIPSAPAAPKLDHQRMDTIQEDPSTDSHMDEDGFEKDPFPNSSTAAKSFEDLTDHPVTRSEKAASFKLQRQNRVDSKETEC
# PLC-gamma1 inh: PLC-gamma1 enzyme inhibitors, primary screen, biochemical, fluorescence, purified enzyme; fluorogenic substrate; inhibition, % at 12.2 µM; 0.84% of 370,000 active; AID 720700, 2013; in the data active means inhibition above about 9.5%
# PLCb3 inh: human PLC-beta3 inhibitors, primary screen, biochemical, fluorescence | 1-phosphatidylinositol 4,5-bisphosphate phosphodiesterase beta-3 (Homo sapiens), Q01970 | Purified PLC-beta3, fluorogenic substrate | inhibition, % at 12.2 µM | 0.18% of 370,000 active | AID 720704, 2013; in the data active means inhibition above about 11%;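 further: 0% = median of compound wells on plate and 100% = full blocker control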
# proKLK7 act: proKLK7 zymogen activators, primary screen, biochemical, fluorescence intensity; Kallikrein-7 (Homo sapiens), P49862; purified proKLK7, EDANS-DABCYL substrate fluorescence; 100% is mature enzyme control, 0% vehicle; activation, % at 7 µM; 0.9% of 370,000 active; AID 652039, 2013;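 active means activation above the mean of all tested compounds plus 3 SD, computed per campaign excluding outliers beyond control limits, cut at about 13% in these data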
# ADAM10 inh: human ADAM10 inhibitors, primary screen, biochemical, QFRET, HTS. Disintegrin and metalloproteinase domain-containing protein 10 (Homo sapiens), O14672. recombinant ADAM10, EDANS/DABCYL FRET peptide cleavage, 3 h. inhibition, % at 7 µM. 0.62% of 370,000 active;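 active means inhibition above a per-campaign cutoff equal to the mean of compounds falling between control-based bounds plus 3 SD, cut at about 20% in these data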;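 further: 0% = DMSO wells while the 100% control is not disclosed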
# sPLA2-III inh: human group III sPLA2 inhibitors, primary screen, biochemical, QFRET, BODIPY PC-A2 liposome substrate. Group 3 secretory phospholipase A2 (Homo sapiens), Q9NZ20. 0.56% of 370,000 active. inhibition, % at 12.2 µM. AID 743126, 2013. QFRET BODIPY PC-A2 liposome hydrolysis, fluorescence;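 active means inhibition above mean plus 3 SD of compounds lying within the high and low control bounds, cut at about 19% in these data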;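 further: 0% = median of test compound wells and 100% = no enzyme DMSO wells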
# proKLK7 act conf: proKLK7 zymogen activators, confirmation, biochemical, fluorescence intensity, triplicate; shares compounds with proKLK7 act; purified proKLK7, EDANS-DABCYL substrate fluorescence; scaled: vehicle 0, mature enzyme 100; 68% of 3,200 active; activation, % at 7 µM;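 active means activation, as change over the incubation, above the mean of all tested compounds plus 3 SD, cut at about 13% in these data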
# EDANS-DABCYL int: EDANS-DABCYL substrate optical interference, artefact control for kallikrein-7 zymogen activator project, biochemical, fluorescence intensity, high throughput. shares compounds with proKLK7 act. no enzyme, 4 h; solvent 0%, active enzyme control 100%. activation, % at 7 µM. 80% of 3,200 active;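 active means activation above the all-compound mean plus 3 SD, ignoring values outside control-based bounds, cut at about 4.8% in these data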;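 further: value is the 4 h activation minus the activation read at time zero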
# K7 EDANS ctr: EDANS fluorescence interference in dose response, no enzyme | 20% of 250 active | EC50, µM | shares compounds with proKLK7 act | EDANS-DABCYL peptide fluorescence interference;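 active means compounds that raise the fluorescence signal in this interference counterscreen, with EC50 at or below 10 µM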;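 further: intact quenched peptide substrate alone read at 355 nm excitation and 520 nm emission; signal is fluorescence gain from T0 to T4 after four hours at room temperature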
# * hit, by the source's call; i = inactive; . = no result given.
SMILES,ADAM17 inh,PLC-gamma1 inh,PLCb3 inh,proKLK7 act,ADAM10 inh,sPLA2-III inh,proKLK7 act conf,EDANS-DABCYL int,others
CCN(CC)S(=O)(=O)c1cccc2cc(C(=O)O)c(O)cc12,-40,i,i,22*,-122,-7,74*,73*,
Cn1cccc1CC(=O)NN=Cc1cccc(F)c1,-3,-2,-4,0,0,-4,.,.,
Cc1ccc(S(=O)(=O)c2c(N)n(NC(=O)C3CC3)c3nc4ccccc4nc23)cc1,i,i,i,37*,i,-23,11,4.1*,
Cc1ccc(-n2c(SCc3cccc(F)c3)nc3sc4c(c3c2=O)CCCC4)cc1,-1,3,4,0,6,4,.,.,
COc1ccc(C2Nc3ccccc3C(=O)N2NS(C)(=O)=O)cc1 (stereo not given),-144,-254,-304,61*,-480,-6,11,11*,
CC(C)(C)N(Cc1cn(Cc2ccccc2)nn1)S(=O)(=O)c1ccc(N2CCCCC2)cc1Br,2,-5,-9,1,6,-3,.,.,
COc1cc(NC(=O)c2cnn3c(C)cc(C)nc23)cc(OC)c1OC,-2,2,3,.,-2,0,.,.,
O=C(O)c1nc(-c2ccccc2)n(-c2ccccc2)n1,-1,-2,6,0,-2,-6,.,.,
CCOC(=O)c1sc(N/N=C/c2ccccc2)nc1C,1,-80,-96,0,-5,1,.,.,
CC1Nc2ccccc2C(=O)N1NS(C)(=O)=O (stereo not given),-238,-465,-498,61*,i,4,26*,22*,
CCN(CC)C(=O)CC[C@@H]1CC[C@]2(CCCN(Cc3nccs3)C2)O1,-3,-3,-2,0,-10,2,.,.,
CN1[C@H](Cc2ccccc2)COc2cccc(F)c2S1(=O)=O,-3,-1,0,-1,-4,-4,.,.,
COCCCn1c(=S)[nH]c2ccc(N3CCOCC3)cc2c1=O,-64,i,i,58*,-235,5,30*,49*,
CNC(=S)NNC(=O)c1sc(-c2cc(C)on2)nc1C,-27,-96,-139,21*,-64,2,34*,37*,
COc1cc(C=Nn2c(-c3n[nH]c4c3CCC4)n[nH]c2=S)ccc1OCc1ccccc1,0,-2,1,0,-5,0,.,.,
CCN(CC)c1nc2ccccc2nc1C(C#N)C(=O)NCCCOC (stereo not given),-194,-355,-438,14*,i,-9,33*,37*,
O=C(N[C@H](C(=O)N1CCC[C@H]1C(=O)NCCc1ccccc1Cl)C1CCCCC1)C1CC1,-1,2,3,0,-7,-1,.,.,
CCCCN1CCN(C(=O)C2CCCN(C(=O)c3ccc4c(c3)NC(=O)CS4)C2)CC1 (stereo not given),-1,0,2,1,2,3,.,.,
CCN(CC)c1ccc(C=Nn2c(C)nnc2C)cc1,-3,6,3,0,-28,10,.,.,
Cc1ccc(S(=O)(=O)Nc2ccc3c(c2)CC(=O)N([C@H](C)CO)C[C@@H](C)[C@H](CN(C)S(=O)(=O)c2ccccc2)O3)cc1,4,4,4,1,12,-35,.,.,
Cn1c(C(=O)O)cc2c(=O)n3ccccc3nc21,i,i,i,58*,i,1,71*,79*,
COC(=O)[C@]12C=CCN1[C@H](c1ccccc1)c1c(c3ccccc3n1S(=O)(=O)c1ccc(C)cc1)C2,-3,-19,-26,-1,-11,7,.,.,
CCOc1ccc(-n2c(SCC(=O)Nc3ccc(S(=O)(=O)Nc4cc(C)nc(C)n4)cc3)nnc2-c2ccc(C)cc2)cc1,3,5,0,0,4,-63,.,.,
CCN(C(=O)COC(=O)c1[nH]c(=O)[nH]c(=O)c1N)c1ccccc1,-7,0,-6,13*,-9,-1,24*,28*,
CCOC(=O)c1ccc(NC(=O)CSc2nnc(-c3cccc(C)c3)n2C)cc1,0,-1,-3,0,-9,6,.,.,
SMILES,ADAM17 inh,PLC-gamma1 inh,PLCb3 inh,proKLK7 act,ADAM10 inh,sPLA2-III inh,proKLK7 act conf,EDANS-DABCYL int,others
CCOC(=O)c1[nH]c2cc(OC)c(OC)cc2c1NC(=O)CCN1CCSCC1,-246,-410,i,16*,i,3,12,8.7*,
Cc1ccc(/C=C2/NC(=O)N(Cc3ccccc3)C2=O)s1,-3,-62,-90,17*,1,-10,5,-24,
COC(=O)Cc1c(C)c2ccc(O)c(CNCc3ccc(OC)c(OC)c3)c2oc1=O,i,i,i,63*,i,4,77*,65*,K7 EDANS ctr=>70
CCN(CC)c1ccc(C2C(C(=O)Nc3ccccn3)=C(C)NC3=C2C(=O)CC(C)(C)C3)cc1 (stereo not given),-45,-159,-218,7,-160,3,.,.,
O=C(N1CCOCC1)N1CCN(S(=O)(=O)N2CCCCC2)CC1,0,4,-3,0,1,-3,.,.,
Cn1c(=O)c2c(nc(N3CCCCCC3)n2CC(O)COc2ccccc2)n(C)c1=O (stereo not given),-5,0,0,0,-6,0,.,.,
CC(=O)Oc1cc2oc(=O)cc(C)c2cc1OC(C)=O,i,i,i,68*,i,4,77*,90*,
O=C(N[C@H]1CC[C@@H]2SC[C@@H](C(=O)O)N2C1=O)OCC1c2ccccc2-c2ccccc21,3,4,6,0,8,-11,.,.,
Cc1ccc(/C=C/C(=O)c2ccc(O)cc2)cc1,0,3,-5,0,10,-29,.,.,
C[C@H](CO)N1C[C@H](C)[C@@H](CN(C)C(=O)Nc2ccccc2)Oc2c(NS(=O)(=O)c3ccccc3)cccc2C1=O,-4,-1,1,-1,-2,-2,.,.,
CN1C2=N[C@H](c3ccccc3)CC(=O)N2/C(=C\c2ccccc2)C1Cc1ccccc1 (stereo not given in full),-4,-7,-10,0,-4,0,.,.,

# Compound activity: PubChem BioAssay, The Scripps Research Institute Molecular Screening Center
